# Among all 39,000 compounds or so, about 3,300 (8.5%) were called active. The entries come from a sample that favours actives as a whole.
# Tested on: HepG2
# Experiment: cytotoxicity call (relative viability < 0.9)
# Conditions: 10 µM
row,SMILES,cytotoxicity call
1,C[C@@H]1CCCCO[C@@H](CN(C)Cc2ccc3c(c2)OCO3)[C@@H](C)CN([C@H](C)CO)C(=O)c2cc(NC(=O)Nc3ccccc3)ccc2O1,inactive
2,C[C@@H]1CN([C@@H](C)CO)C(=O)c2cc(NC(=O)Nc3ccc(C(F)(F)F)cc3)ccc2O[C@H]1CN(C)Cc1ccc(Cl)c(Cl)c1,inactive
3,C[C@@H]1CN([C@H](C)CO)C(=O)Cc2cc(NC(=O)Cc3ccccc3)ccc2O[C@@H]1CN(C)Cc1ccc(Oc2ccccc2)cc1,active
4,COCC(=O)N1CC[C@]2(CC1)CN(Cc1cccc(c1)OC)[C@@H](CO)c1c2c2ccc(cc2n1C)OC,inactive
5,Cc1noc(C)c1NC(=O)Nc1ccc2c(c1)CC(=O)N([C@@H](C)CO)C[C@@H](C)[C@@H](CN(C)Cc1ccc(-c3ccccc3)cc1)O2,active
6,CC(C)NC(=O)N(C)C[C@H]1OCCCC[C@@H](C)Oc2ccc(NC(=O)Nc3cccc4ccccc34)cc2C(=O)N([C@H](C)CO)C[C@@H]1C,inactive
7,CC(=O)c1ccc(F)c(Cl)c1,inactive
8,Cc1cccnc1[C@H](c1ccc(F)cc1)N(C)C(=O)C1CCN(CCOc2ccc(Cl)cc2Cl)CC1,inactive
9,Cc1noc(C)c1S(=O)(=O)N(C)C[C@@H]1Oc2ccc(NS(=O)(=O)c3cn(C)cn3)cc2CC(=O)N([C@H](C)CO)C[C@@H]1C,inactive
10,COc1cccc(S(=O)(=O)Nc2ccc3c(c2)[C@@H]2C[C@H](CC(=O)NCCc4ccccc4)O[C@@H](CO)[C@@H]2O3)c1,inactive
11,C[C@@H]1CN([C@H](C)CO)C(=O)c2cc(NC(=O)Nc3cccc4ccccc34)ccc2O[C@@H](C)CCCCO[C@H]1CN(C)Cc1ccc2c(c1)OCO2,active
12,C[C@H]1CN([C@@H](C)CO)C(=O)Cc2cc(NC(=O)Nc3cccc4ccccc34)ccc2O[C@H]1CN(C)Cc1ccncc1,inactive
13,COc1ccc([C@@H](NC(=O)C2CCN(Cc3ccc(Oc4ccccc4)cc3)CC2)c2ccccc2C)cn1,inactive
14,CC(CCC(=O)O)C1CCC2C3C(O)CC4CC(O)CCC4(C)C3CC(O)C12C (stereo not drawn),inactive
15,C[C@H]1CN([C@@H](C)CO)C(=O)c2cccc(NC(=O)Nc3ccccc3)c2O[C@@H]1CN(C)Cc1ccc(-c2ccccc2)cc1,inactive
16,COc1ccc(CCN(C)CCCOc2ccc(S(=O)(=O)c3c(C(C)C)c4ccccc4n3C)cc2)cc1OC,active
17,Cc1ccc2sc(C)nc2c1,inactive
18,C[C@H]1CN([C@@H](C)CO)C(=O)Cc2cc(NS(=O)(=O)c3ccc(F)cc3)ccc2O[C@@H]1CN(C)Cc1ccc(Oc2ccccc2)cc1,inactive
19,C[C@@H]1CN([C@H](C)CO)C(=O)c2cccc(NC(=O)C3CC3)c2O[C@H]1CN(C)Cc1ccc2c(c1)OCO2,inactive

row,SMILES,cytotoxicity call
1,O=C(CCNCCO)c1ccccc1,inactive
2,C[C@H](CO)N1C[C@H](C)[C@H](CN(C)Cc2ccccc2)Oc2ccc(NC(=O)CCCCCC(=O)Nc3ccccc3N)cc2CC1=O,inactive
3,C[C@H]1CN([C@@H](C)CO)C(=O)c2cccc(NC(=O)Nc3cccc4ccccc34)c2O[C@H]1CN(C)Cc1ccc(Oc2ccccc2)cc1,active
4,Cc1ccc(S(=O)(=O)Nc2ccc3c(c2)C(=O)N([C@H](C)CO)C[C@@H](C)[C@H](CN(C)C(=O)c2ccccc2)OCCCC[C@@H](C)O3)cc1,inactive
5,C[C@H]1CN([C@@H](C)CO)C(=O)Cc2cc(NC(=O)Nc3ccc(C(F)(F)F)cc3)ccc2O[C@H]1CN(C)C(=O)NC1CCCCC1,inactive
6,C[C@@H]1CN([C@H](C)CO)C(=O)c2cc(NS(=O)(=O)c3ccc(F)cc3)ccc2O[C@@H]1CN(C)C(=O)Nc1ccc(C(F)(F)F)cc1,inactive
7,O=[N+]([O-])c1ccc(NCCNCCO)cc1,inactive
8,C[C@H](CO)N1C[C@H](C)[C@@H](CN(C)S(=O)(=O)c2ccc(F)cc2)Oc2ccc(NC(=O)C3CC3)cc2C1=O,inactive
9,CON=C(C(=O)N[C@@H]1C(=O)N2C(C(=O)O)=C(CSc3nc(=O)c(O)nn3C)CS[C@H]12)c1csc(N)n1,inactive
10,O=C(CCCCCCC(=O)Nc1ccc([C@H]2O[C@@H](CSc3nc(-c4ccccc4)c(-c4ccccc4)o3)C[C@H](c3ccc([N+](=O)[O-])cc3)O2)cc1)NO,active
11,COC(=O)[C@@H]1N2C(=O)[C@@H](N3CC4=C[C@@H](C5CC5)n5c(=O)n(C)c(=O)n5[C@@H]4[C@@H]3[C@@H](O)Cc3ccccc3)[C@H]2SC1(C)C,inactive
12,C=CC[C@@H](CC(=O)NCCO)C(=O)N[C@H](COC(=O)[C@H](CC=C)CC(=O)OC(C)(C)C)Cc1c[nH]c2ccccc12,inactive
13,C[C@H]1CCCCO[C@H](CN(C)C(=O)C2CCCCC2)[C@@H](C)CN([C@@H](C)CO)C(=O)c2cc(NS(=O)(=O)c3ccc(F)cc3)ccc2O1,inactive
14,O=C(NCCCN1CCOCC1)C(=O)NC1CC1,inactive
15,NC[C@H]1CN(Cc2ccc(F)cc2)CCO1,inactive
16,C[C@H]1CN([C@@H](C)CO)C(=O)Cc2cc(NC(=O)C3CC3)ccc2O[C@@H]1CN(C)S(=O)(=O)c1cn(C)cn1,inactive
17,COc1ccc(NC(=O)N(C)C[C@H]2OCCCC[C@H](C)Oc3ccc(NS(=O)(=O)c4ccc(C)cc4)cc3C(=O)N([C@H](C)CO)C[C@@H]2C)cc1,inactive
18,C[C@@H]1CN([C@H](C)CO)C(=O)c2cccc(NC(=O)Nc3ccc(C(F)(F)F)cc3)c2O[C@@H]1CN(C)Cc1ccc(C(=O)Nc2ccccc2N)cc1,inactive
19,C[C@H](CO)N1C[C@H](C)[C@H](CN(C)Cc2ccc(Oc3ccccc3)cc2)Oc2ccc(NS(=O)(=O)c3ccccc3)cc2C1=O,inactive

row,SMILES,cytotoxicity call
1,C[C@@H]1CCCCO[C@@H](CN(C)Cc2ccc(C(F)(F)F)cc2)[C@@H](C)CN([C@H](C)CO)C(=O)c2cc(NC(=O)Nc3ccc(C(F)(F)F)cc3)ccc2O1,inactive
2,COc1ccc(S(=O)(=O)Nc2ccc3c(c2)C(=O)N([C@@H](C)CO)C[C@@H](C)[C@@H](CN(C)S(=O)(=O)c2ccc(Cl)cc2)OCCCC[C@H](C)O3)cc1,inactive
3,COc1ccc(S(=O)(=O)Nc2ccc3c(c2)C(=O)N([C@@H](C)CO)C[C@H](C)[C@H](CN(C)Cc2ccc(Oc4ccccc4)cc2)O3)cc1,inactive
4,C[C@@H]1CCCCO[C@@H](CN(C)Cc2ccccc2)[C@H](C)CN([C@@H](C)CO)C(=O)c2cc(NC(=O)NC3CCCCC3)ccc2O1,inactive
5,COc1ccc(S(=O)(=O)N[C@H]2C=C[C@@H](CC(=O)NCCc3ccncc3)O[C@@H]2CO)cc1,inactive
6,Cc1ccc(S(=O)(=O)Nc2ccc3c(c2)C(=O)N([C@@H](C)CO)C[C@@H](C)[C@@H](CN(C)Cc2ccc(Oc4ccccc4)cc2)O3)cc1,active
7,Cc1ccc(S(=O)(=O)N(C)C[C@H]2Oc3c(NS(=O)(=O)c4cccs4)cccc3C(=O)N([C@H](C)CO)C[C@H]2C)cc1,inactive
8,C[C@@H]1CCCCO[C@H](CN(C)S(=O)(=O)c2ccccc2)[C@@H](C)CN([C@@H](C)CO)C(=O)c2cc(NC(=O)CCC(F)(F)F)ccc2O1,inactive
9,O=C(C[C@@H]1CC=CCC[C@@H](Cc2ccc(F)cc2)C(=O)OC[C@H](Cc2c[nH]c3ccccc23)NC1=O)N[C@@H](CO)Cc1ccccc1,active
10,CNCCC=C1c2ccccc2CCc2ccccc21.Cl,active
11,Cc1ccc(S(=O)(=O)Nc2ccc3c(c2)C(=O)N([C@H](C)CO)C[C@@H](C)[C@H](CN(C)C(=O)Nc2ccc(F)cc2)OCCCC[C@@H](C)O3)cc1,active
12,C[C@H](CO)N1C[C@H](C)[C@H](CN(C)Cc2ccc3c(c2)OCO3)Oc2c(NS(C)(=O)=O)cccc2C1=O,inactive
13,C[C@H](CO)N1C[C@H](C)[C@H](CN(C)C(=O)Nc2ccc3c(c2)OCO3)Oc2ccc(NC(=O)CCN3CCOCC3)cc2C1=O,inactive
14,C[C@@H]1CN([C@H](C)CO)C(=O)c2cc(NC(=O)Nc3cccc4ccccc34)ccc2O[C@@H](C)CCCCO[C@@H]1CN(C)S(=O)(=O)c1cn(C)cn1,inactive
15,C/C=C/c1ccc2c(c1)O[C@H](CN(C)S(=O)(=O)c1ccc(F)cc1)[C@H](C)CN([C@H](C)CO)S2(=O)=O,inactive
16,O=C(CCCCCCC(=O)Nc1ccc([C@H]2O[C@@H](CN3CCCCCCC3)C[C@H](c3ccccc3)O2)cc1)NO,inactive
17,CC(C)CC#Cc1cnc2c(c1)C(=O)N([C@@H](C)CO)C[C@H](C)[C@@H](CN(C)C(=O)CN1CCOCC1)O2,inactive
18,COc1ccc(CN(C)C[C@@H]2OCCCC[C@@H](C)Oc3ccc(NS(=O)(=O)c4ccc(F)cc4)cc3C(=O)N([C@@H](C)CO)C[C@H]2C)cc1,inactive

# From the antibiotic and cytotoxicity screens of Wong et al. (2023)
